Measured values taken from ChEMBL document CHEMBL1201862, “PubChem BioAssay data set” (2004).
Screen size: about 58,000 […]; about 3,400 (5.9%) were called active. No stated cut-off is given here; in the data, active = GI50 up to about 1.1 µM and inactive = higher. These entries were drawn from the full list. Entries with a potency or affinity are not part of this list.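 Following 48 hours of exposure in 96-well plates, responses at five concentrations were used to interpolate endpoints linearly. GI50 marks 50% less growth.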

What follows are substances tested on A549 (assay: NCI tumour cell line growth inhibition, 48 h).
In the case of “[Bis(aminomethyl)ethylmethylsilane]tetrachloroplatinum(IV), CHEMBL2146192”, the GI50 was 2.57 µM. Substance “[Bis(aminomethyl)tetramethylenesilane]dichloropaltinum(II), CHEMBL2146205” has a GI50 of 27 µM. For “mu-(1,7-nanodiamine-N,N')bis-(cis-aminedichloroplatimum (II)), CHEMBL2146215”, the GI50 was 38.7 µM. “[Bis(aminomethyl)dimethylsilane]tetrachloroplatinum(IV), CHEMBL2146190” gave a GI50 of 4.91 µM. “[Bis(aminomethyl)diethylsilane]tetrachloroplatinum(IV), CHEMBL2146203” was tested, and the GI50 was 6.84 µM. In the case of CISPLATIN, CHEMBL11359, the GI50 was 3.08 µM. Work on “[Bis(aminomethyl)dimethylsilane]dichloroplatinum (II), CHEMBL2146201” yielded a GI50 of 17.4 µM. “cis-Bis[[(trimethylsilyl)methyl]amino]tetrachloroplatinum(IV), CHEMBL2146191” gave a GI50 of 15.6 µM. “[Bis(aminomethyl)tetramethylenesilane]tetrachloropaltinum(IV), CHEMBL2146189” was tested, and the GI50 was 8.34 µM. Work on “[Bis(aminomethyl)pentamethylenesilane]dichloropaltinum(II), CHEMBL2146202” yielded a GI50 of 2.08 µM. For “[Bis(aminomethyl)pentamethylenesilane]tetrachloropaltinum(IV), CHEMBL2146204”, the GI50 was 2.02 µM.
